Where “and” joins values, the source holds several entries; their conditions need not be identical. Identical values can stand only once. Results filed as inconclusive are left out. Some structures have more than one record in an assay (separate samples or runs), and their calls can disagree. Calls of active or inactive are those of the source. The call rests on the fitted dose curve; in most records, active means well fitted activation curve with a large enough effect; inconclusive means small, poorly fitted or top-dose-only effect; inactive means no such curve, though single readings can be large or run the other way. Numbered stars: 1 amine (or outer) side, 2 acyl side, 3 side chain; on linkers, the order of the positions; unused ones are H or OH. Bridge positions count the residues as written; N and C are the ends. Peptide text beside a SMILES is read from it. X4 = O=C(CCC[*:2])[*:1]
target: Cellular tumor antigen p53 (Homo sapiens) (UniProt P04637); experiment: Primary qHTS for small molecule compounds that upregulate eGFP-tagged delta133p53alpha (in N-terminal) cells. (AID 2060322); settings: NCI-H358 eGFP-delta133p53alpha fluorescence, 24 h; activation: active compounds read high; further: nearly all actives have a fitted effect of over 75% in size;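 on activation: cells pre-induced with doxycycline then dosed without doxycycline; series mostly up to about 56 µM; 0% = DMSO vehicle and 100% = reference activator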
Sequence (P04637 whole entry, looked up): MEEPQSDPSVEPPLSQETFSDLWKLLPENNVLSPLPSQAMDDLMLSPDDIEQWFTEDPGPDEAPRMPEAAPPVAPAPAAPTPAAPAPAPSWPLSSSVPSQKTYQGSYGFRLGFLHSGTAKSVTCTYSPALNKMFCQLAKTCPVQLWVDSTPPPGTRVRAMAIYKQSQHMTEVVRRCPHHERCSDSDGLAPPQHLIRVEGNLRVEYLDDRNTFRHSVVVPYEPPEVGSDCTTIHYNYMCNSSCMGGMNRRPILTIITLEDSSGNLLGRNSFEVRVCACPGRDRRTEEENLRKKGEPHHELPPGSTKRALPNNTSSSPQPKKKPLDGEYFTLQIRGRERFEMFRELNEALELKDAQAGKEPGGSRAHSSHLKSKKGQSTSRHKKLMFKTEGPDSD
Excerpt: Assay Development and Screening Technology
National Center for Advancing Translational Sciences (NCATS),
National Institute of Health (NIH), Rockville, Maryland
Cellular senescence (CS) is one of the hallmarks of aging and age-related diseases. Senescent cells are characterized by an irreversible growth arrest, an increase in senescence-associated beta-galactosidase (SA-beta-gal) activity and p16INK4a expression, an activation of the DNA damage response pathways, and the emergence of a senescence-associated secretory phenotype (SASP).
Delta133p53alpha, a human/primate-specific p53 protein isoform, delays or inhibits the induction of CS and SASP in various types of human cells, including progeria-derived fibroblasts, primary normal astrocytes, and CD8+ T lymphocytes. Induction of delta133p53alpha with small molecule compounds may provide therapeutic opportunities for inhibition of senescence/SASP-associated pathologies in progeria syndromes, astrocyte-mediated neuroprotection in neurodegenerative diseases, and possibly prevention and treatment of a wider range of senescence- and aging-associated diseases.
Here we report the development and validation of a cell-based quantitative high throughput screening (qHTS) assay in 1,536-well format. This qHTS assay uses the NCI-H358 cell line with doxycycline-inducible expression of enhanced green fluorescent protein (eGFP)-tagged delta133p53alpha, which allows efficient and highly quantitative measurement of the protein levels.
PROTOCOL TABLE (as described by Inglese J, Shamu CE and Guy RK. 2007)
SEQUENCE No. (e.g., 1, 2, 3, etc.); […] (e.g., Cells, Incubation, Reagent, etc.); VALUE; DESCRIPTION.
1; Cells; 4uL; 800 doxycycline treated cells / well in doxycycline-free media, 1536-well black, clear-bottom low base Aurora microplates.
2; Compounds; 23 nL; Kalypsis pin tool (Wako) equipped with 1536-well pin heads, 5-azacytidine positive control.
3; Incubation; 24 hr; 37C, 5% CO2; 95% relative humidity.
4; Aspiration; 1x; BioTek EL406 washer dispenser (Agilent).
5; Fixing; 3.5% paraformaldehyde, BioTek EL406 washer dispenser (Agilent).
6; Washing; 1x PBS; BioTek EL406 washer dispenser (Agilent).
7; Nuclei staining; 1:1000 dilution of Hoechst 33342 (Thermofisher), BioTek EL406 washer dispenser (Agilent).
8; Incubation; 20 min; in the dark at room temperature.
9; Washing; 2x, 1x PBS (ThermoFisher), BioTek EL406 washer dispenser (Agilent).
10; Reagent; 10 uL; 1x PBS per well, sealed with clear adhesive tape.
NOTES (numbers refer to sequence numbers above).
1. NCI-H358 cells expressing eGFP-tagged delta133p53alpha were grown in T75 culture flasks and treated with doxycycline for 24h, at 10 ng/ml for eGFP-D133p53a cells (N-terminal cell) and 100 ng/ml for D133p53a-eGFP cells (C-terminal cells). Cells were trypsinized, counted using a Counted 3 Automated Cell Counter (Thermo Fisher), and diluted to a concentration of 200,000 cells/ml. A Multidrop Combi Reagent Dispenser (ThermoFisher) was used to dispense 800 cells/well in […] of doxycycline-free media, into 1536-well black/clear bottom low base plates (AuroraMicroplates).
2. After plating cells, 23 nl of compound library, DMSO vehicle control or positive control (5-azacytidine) were transferred by Pin Tool (Wako). The plate map layout was the same for each plate: (column 1) non-doxycycline treated cells + DMSO vehicle control; (column 2) doxycycline treated cells + DMSO vehicle control baseline; (column 3) doxycycline treated cells + positive control 57.5 uM final concentration 5-azacytidine; (column 4) doxycycline treated cells + serial dilution of 5-azacytidine, 16-point 1:2 titration spanning 1.8 nM to […] final concentration; (columns 5-48) doxycycline treated cells + titration of library compounds.
3. Cells were incubated at 37 °C, 5 % CO2, 95% RH with breathable metal lid for 24h.
4-10. […] After two washes, 10 ul of 1X PBS (Thermo Fisher) was dispensed to each well. Clear adhesive plate seals (VWR) were applied and plates stored at 4 °C.
11. […]
Potency means the concentration at half of the fitted maximal effect.

Row | SMILES | activation | Potency
1 | COc1cc(O)c2c(c1)C1(OC2=O)C(C)=CC(=O)C1O (stereo not given) | -16% (inactive) | 
2 | C=C1C(=O)OC2CC(COC(=O)C(C)C)=C(C(C)CCCOC(C)=O)[C@@H](OC(C)=O)C12 (stereo not given in full) | 6.87% (inactive) | 
3 | CC1(C)CC2C(O)c3cocc3CC(C)(O)C2C1 (stereo not given) | -8.04% (inactive) | 
4 | COCCOc1ccc(N2CCN(CCn3ncc4c3nc(N)n3nc(-c5ccco5)nc43)CC2)cc1 | 6.21% (inactive) | 
5 | CCCCOC(=O)NS(=O)(=O)c1sc(CC(C)C)cc1-c1ccc(Cn2ccnc2)cc1 | 6.25% (inactive) | 
6 | CC[C@H](C)[C@@H]1NC(=O)[C@H](Cc2ccc(OC)cc2)NC(=O)CCCSC[C@@H](C(=O)N2CCC[C@H]2C(=O)N[C@@H](CC(C)C)C(=O)NCC(N)=O)NC(=O)[C@H](CC(N)=O)NC(=O)[C@H](CCC(N)=O)NC1=O (Y(Me)IQNCPLG-NH2; linker N-5 via X4) | -10.3% (inactive) | 
7 | C[C@@H]1C[C@@H](O)[C@@]2(CO)C(CO)=CCC[C@@H]2[C@@]12C[C@@H](c1ccoc1)OC2=O | 21.4% (inactive) | 
8 | CCC(=O)N[C@@H]1Cc2ccccc2[C@H](c2ccccc2)C1 | -0.333% (inactive) | 
9 | C=C(C)C1=C[C@@]2(C)C(=CC1=O)CC[C@@H](O)[C@@H]2C | 22.1% (inactive) | 
10 | CCCC1=CC2=C(CO1)C(=O)C(C)(OC(=O)c1c(C)cc(OC)cc1O)C(O)C2 (stereo not given) | -24.4% (inactive) | 
11 | CC(NC(=O)c1ccccc1N=Cc1c(O)ccc2ccccc12)c1ccccc1 (stereo not given) |  | 43.2 µM (active)
12 | C[C@@H]1CCN(C(=O)[C@H](CCCN=C(N)N)NS(=O)(=O)c2cccc3c2NC[C@H](C)C3)[C@@H](C(=O)O)C1 | 2.82% (inactive) | 
13 | CS(=O)(=O)N(CC(=O)NCC1CC1)c1cc(C(F)(F)F)ccc1Cl | -13% (inactive) | 
14 | O=C(CCCCCCCCC#CI)Oc1ccccc1 | -8.33% (inactive) | 
15 | CC(=O)NC[C@H]1CN(c2ccc(N3CCSCC3)c(F)c2)C(=O)O1 | 0% (inactive) | 
16 | COC(=O)C1C(c2ccc(O)cc2)C(C(=O)OC)C1c1ccc(O)cc1 (stereo not given) | -16.1% (inactive) | 
17 | N#CC(=C1Nc2ccccc2S1)c1ccnc(OCc2ccc(CN3CCOCC3)cc2)n1 | -32.5% (inactive) | 
18 | COC(=O)CC(O)CC(O)/C=C/c1c(C)ccc2c1C(OC(C)=O)CC(C)C2 (stereo not given) | -0.763% (inactive) | 
19 | C[C@@H]1O[C@@H](O[C@H]2[C@H](O[C@H]3[C@H](O[C@H]4CC[C@@]5(C)C(CC[C@]6(C)C5CC=C5[C@@H]7CC(C)(C)C[C@@H](O)[C@]7(C)CC[C@]56C)[C@@]4(C)CO)O[C@H](C(=O)O)[C@@H](O)[C@@H]3O)O[C@H](CO)[C@H](O)[C@@H]2O)[C@H](O)[C@H](O)[C@H]1O (stereo not given in full) | -9.92% (inactive) | 
20 | CC(C)(O)CC(=O)NCCn1ccc2ncnc(Nc3ccc(Oc4cccc(C(F)(F)F)c4)c(Cl)c3)c21 |  | 24.3 µM (active)

Row | SMILES | activation | Potency
21 | O=C(Nc1ccc([N+](=O)[O-])cc1Cl)c1cc(Cl)ccc1O | 122% (inactive) and -83.1% (inactive) | 4.26 µM (active)
22 | CC(C)C1C(OC(=O)/C=C/c2ccccc2)CC2(C)OC2CCC2(C)OC2C1O (stereo not given) | -0.763% (inactive) | 
23 | COc1cc2c(cc1O)C1(OC)Cc3ccc4c(c3C1N(C)CC2)OCO4 (stereo not given) | 20.5% (inactive) | 
24 | COc1cc(CCC2=NN=C(NC(=O)c3ccc(N4C[C@@H](C)N[C@@H](C)C4)cc3)C2)cc(OC)c1 | -0.333% (inactive) | 
25 | O=C(Nc1ccc2[nH]c(=O)oc2c1)C(=O)N1CCC(Cc2ccc(F)cc2)CC1 | 2.39% (inactive) | 
26 | COc1ccc(-c2nc(-c3cc(C(F)(F)F)cc(C(F)(F)F)c3)n(Cc3ccc(C(N)=O)cc3)c2-c2ccc(OC)cc2)cc1 | -11% (inactive) | 
27 | N#CC1(c2ccc(NC(=O)c3cccnc3NCc3ccncc3)cc2)CCCC1 | -7.07% (inactive) | 
28 | C[C@H](Oc1ccc(S(C)(=O)=O)cc1C(=O)N1CCN(c2ncc(C(F)(F)F)cc2F)CC1)C(F)(F)F | 4.46% (inactive) | 
29 | CCc1cc(C(N)=S)ccn1 | -7.53% (inactive) and 9.71% (inactive) | 
30 | CCCCC(=O)N(Cc1ccc(-c2ccccc2-c2nn[nH]n2)cc1)C(C(=O)O)C(C)C (stereo not given) | 0% (inactive) | 
31 | OC[C@H]1O[C@@H](Oc2cc(O)cc(-c3cc4ccc(O[C@@H]5O[C@H](CO)[C@@H](O)[C@H](O)[C@H]5O)cc4o3)c2)[C@H](O)[C@@H](O)[C@@H]1O | -14.3% (inactive) | 
32 | CN1CCC2(CCN3CCc4c(oc5ccccc45)C3C2)N(C)C1=O (stereo not given) | -14.7% (inactive) | 
33 | O=C(NCCCNC(=O)c1ccc[nH]c1=O)c1cc(-c2ccccc2)on1 | -2.33% (inactive) | 
34 | COc1cc(/C=C/C(=O)OC[C@H]2O[C@@H](OC3CC(C)=C(C(=O)O)C(C)(C)C3)[C@H](O)[C@@H](O)[C@@H]2O)cc(OC)c1O (stereo not given in full) | -16.8% (inactive) | 
35 | CCN(CC)C(=O)/C(C#N)=C/c1cc(O)c(O)c([N+](=O)[O-])c1 | -3.95% (inactive) | 
36 | CC(N)(Cc1ccc(O)c(O)c1)C(=O)O (stereo not given) | -16.9% (inactive) | 
37 | CC1(C)CC[C@]2(C(=O)O[C@@H]3O[C@H](CO[C@@H]4O[C@H](CO)[C@@H](O)[C@H](O)[C@H]4O)[C@@H](O)[C@H](O[C@@H]4O[C@H](CO)[C@@H](O)[C@H](O)[C@H]4O)[C@H]3O)CC[C@]3(C)C(=CCC4[C@@]5(C)CC[C@H](O[C@@H]6OC[C@@H](O)[C@H](O)[C@H]6O)[C@@](C)(C(=O)O)C5CC[C@]43C)[C@@H]2C1 (stereo not given in full) | 0% (inactive) | 
38 | C[C@H](O)[C@H](O)[C@H]1CNc2nc(N)[nH]c(=O)c2N1 | 10.3% (inactive) | 
39 | Fc1ccc(N2CCN(CCC3OCCc4ccccc43)CC2)cc1 (stereo not given) | -6.21% (inactive) | 

From PubChem BioAssay (NCATS)
